# ± gives the standard deviation.
# Key:
# Settings in all cases: modulator concentration 10 µM
# [1] = tested on: RAW-Dual (murine macrophage reporter line); assay: NF-kB reporter (SEAP) activity fold change vs agonist alone; higher = enhanced NF-kB activity
# Summary of the method: (§1)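 In 384-well plates holding 50 000 RAW-Dual murine macrophage reporter cells per well, compound at 10 μM final was pre-incubated for 1 hour at 37 °C, after which a PRR agonist was added overnight. Supernatant SEAP read with QUANTI-Blue at 620 nm absorbance reported NF-κB, and Lucia luciferase read with QUANTI-Luc luminescence reported IRF. Fold change values come from dividing each reporter signal by the mean of agonist-only control wells on the same plate, averaged over replicate plates with propagated errors.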
# [2] = tested on: RAW-Dual (murine macrophage reporter line); assay: IRF reporter (Lucia luciferase) activity fold change vs agonist alone; higher = enhanced IRF activity
# Summary of the method: as §1
# [3] = tested on: RAW-Dual (murine macrophage reporter line); assay: viability score (confluency relative to resting cells, overnight) (fraction); higher = more viable, active = viable (0.7 or more)
# Summary of the method: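 Compound was added at a final 10 μM to RAW-Dual macrophages in 384-well plates and left overnight. Confluency was imaged with IncuCyte, and two masks were generated in IncuCyte software over all imaged wells. Each viability score is confluency relative to resting cells, and a compound met the cutoff only when both masks were above 70% of resting cells.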
# [4] = agonist: CpG ODN 1826 0.5 ug/mL
Structure (SMILES),"NF-kB reporter [1, 4]",NF-kB reporter ([1]; agonist: LPS 0.1 ug/mL),NF-kB reporter ([1]; agonist: MPLA […]),IRF reporter ([2]; agonist: 3'3'-cGAMP 10 ug/mL),IRF reporter ([2]; agonist: LPS 0.1 ug/mL),IRF reporter ([2]; agonist: MPLA […]),viability score [3]
CCOc1ccc(C(CN)N2CCOCC2)cc1 (configuration not stated),1.07 ± 0.048,0.934 ± 0.079,1.08 ± 0.075,0.943 ± 0.046,1.33 ± 0.28,1.29 ± 0.44,0.941 (active)
S=c1n(CN2CCOCC2)nc(-c2ccccc2Br)n1-c1ccccc1,1.08 ± 0.19,0.947 ± 0.099,0.951 ± 0.073,0.884 ± 0.031,1.21 ± 0.12,1.22 ± 0.17,1 (active)
COc1ccccc1-c1noc(C2CN(S(=O)(=O)N(C)C)C2)n1,0.972 ± 0.051,0.982 ± 0.083,1.29 ± 0.09,1.02 ± 0.047,1.27 ± 0.26,1.54 ± 0.51,0.993 (active)
CCCCOc1ccc(CC(=O)NO)cc1,1.69 ± 0.38,1.56 ± 0.37,1.34 ± 0.076,0.241 ± 0.0073,0.87 ± 0.19,0.815 ± 0.062,0.999 (active)
NS(=O)(=O)c1ccc2c(c1)C1C=CCC1C(C(=O)O)N2 (configuration not stated),0.586 ± 0.049,0.992 ± 0.15,1.01 ± 0.075,0.8 ± 0.043,0.931 ± 0.055,1.01 ± 0.089,0.997 (active)
O=C(C=Cc1ccccc1)NC(NC(=S)Nc1cccc2cccnc12)C(Cl)(Cl)Cl (configuration not stated),0.507 ± 0.089,0.575 ± 0.067,0.624 ± 0.048,0.452 ± 0.027,1.01 ± 0.1,1.13 ± 0.25,1.01 (active)
Cc1cc(Cl)ccc1OCCCC(=O)NO,0.745 ± 0.091,0.794 ± 0.039,1.19 ± 0.028,0.234 ± 0.014,0.449 ± 0.084,0.553 ± 0.12,0.986 (active)
Cc1cccc(OCCn2cc(C=Nn3cnnc3)c3ccccc32)c1,1.4 ± 0.11,1.12 ± 0.095,1.31 ± 0.13,0.992 ± 0.059,1.23 ± 0.11,1.5 ± 0.24,0.975 (active)
CCN(CC)c1ccc(C=NNC(=O)c2ccncc2)c(O)c1,2.56 ± 0.2,1.66 ± 0.13,5.41 ± 0.24,0.888 ± 0.12,1.29 ± 0.084,1.35 ± 0.14,0.695 (inactive)
CC12CC3CC(C)(C1)CC(N)(C3)C2 [Prestw-978],0.916 ± 0.073,0.95 ± 0.092,0.996 ± 0.095,1.26 ± 0.045,0.925 ± 0.078,0.844 ± 0.17,0.979 (active)
CN1CCN(CCOc2cc(OC3CCOCC3)c3c(Nc4c(Cl)ccc5c4OCO5)ncnc3c2)CC1,0.135 ± 0.02,1.48 ± 0.29,1.99 ± 0.11,0.395 ± 0.012,0.597 ± 0.13,0.983 ± 0.17,0.886 (active)
COc1cc2c3cc1Oc1cc(ccc1O)OC1c4c(cc(OC)c(O)c4Oc4ccc(cc4)CC3N(C)CC2)CCN1C (configuration not stated),0.191 ± 0.011,1.05 ± 0.064,1.03 ± 0.084,0.793 ± 0.034,1.47 ± 0.23,1.34 ± 0.13,0.995 (active)
CCOC(=O)c1ccc2nc(NC(=O)c3ccco3)sc2c1,0.971 ± 0.079,0.876 ± 0.064,1.13 ± 0.14,0.996 ± 0.051,1.35 ± 0.19,1.58 ± 0.3,1.01 (active)
COc1ccc(C2OCC3C(c4ccc(OC)c(OC)c4)OCC23)cc1OC (configuration not stated),1.18 ± 0.091,1.03 ± 0.094,1.08 ± 0.11,1.11 ± 0.088,1.07 ± 0.13,1.21 ± 0.23,1.01 (active)
O=C(O)c1ccccc1O,1.03 ± 0.23,1.04 ± 0.18,0.923 ± 0.052,0.925 ± 0.03,1.34 ± 0.12,1.23 ± 0.094,0.995 (active)
O=S(=O)(Cc1cccc(Cl)c1)N1C2CCC1CC(Oc1cccnc1)C2 (configuration not stated),1.07 ± 0.064,1.13 ± 0.1,1.08 ± 0.039,0.96 ± 0.064,1.12 ± 0.063,1.2 ± 0.12,1 (active)
COc1ccc(N(CC(=O)NCCSCc2cccc(Cl)c2)S(C)(=O)=O)cc1Cl,0.917 ± 0.073,0.98 ± 0.065,0.831 ± 0.05,1.11 ± 0.031,1.08 ± 0.12,0.974 ± 0.098,1 (active)
COC(=O)Nc1nc2cc(S(=O)c3ccccc3)ccc2[nH]1 (configuration not stated) [Prestw-1459],1.03 ± 0.087,0.896 ± 0.079,0.932 ± 0.051,0.896 ± 0.04,0.825 ± 0.13,0.884 ± 0.23,0.999 (active)
NC(Cc1ccccc1)C(=O)O (configuration not stated),1.29 ± 0.31,0.956 ± 0.07,0.943 ± 0.071,0.911 ± 0.032,1.12 ± 0.22,1.1 ± 0.1,1 (active)
Cc1nc(-c2ccc(S(=O)(=O)N3C4CCC3CC(Oc3cccnc3)C4)cc2)co1 (configuration not stated),1 ± 0.093,1.08 ± 0.086,0.94 ± 0.051,1.04 ± 0.077,1.14 ± 0.087,1 ± 0.092,1.01 (active)
CCOC(=O)c1ccccc1NC(=O)CN(c1cc(Cl)ccc1OC)S(C)(=O)=O,1.02 ± 0.15,1.09 ± 0.067,0.897 ± 0.054,1.02 ± 0.029,1.38 ± 0.2,1.14 ± 0.14,1.01 (active)
C=C1CCC2C(C)(CO)C(O)CCC2(C)C1CC=C1C(=O)OCC1O (configuration not stated),0.462 ± 0.11,0.496 ± 0.025,0.755 ± 0.11,0.188 ± 0.0064,2.13 ± 0.35,1.51 ± 0.18,0.839 (active)
CCS(=O)(=O)O.COC(=O)c1ccc2c(c1)NC(=O)/C2=C(\Nc1ccc(N(C)C(=O)CN2CCN(C)CC2)cc1)c1ccccc1,0.115 ± 0.027,0.886 ± 0.044,2.23 ± 0.18,0.036 ± 0.002,0.177 ± 0.025,0.241 ± 0.028,0.839 (active)
Cc1nc2n(c(=O)c1CCN1CCC(c3noc4cc(F)ccc34)CC1)CCCC2,0.741 ± 0.18,0.982 ± 0.09,0.915 ± 0.06,0.891 ± 0.036,1.13 ± 0.3,1.03 ± 0.13,1.01 (active)
CC12CC3CC(C)(C1)CC(CNC(=O)c1ccc([N+](=O)[O-])cc1)(C3)C2,1.1 ± 0.1,0.895 ± 0.065,0.957 ± 0.09,0.999 ± 0.032,1.38 ± 0.22,1.48 ± 0.37,1 (active)
Cc1noc(C)c1CN1CCC(C(F)(F)F)CC1.Cl,0.908 ± 0.048,0.947 ± 0.081,1.1 ± 0.066,1.09 ± 0.072,1.32 ± 0.29,1.6 ± 0.52,0.937 (active)
